Laboratory results as given in PubChem BioAssay AID1362 (SRMLSC, 2008).
Out of some 190,000 compounds screened, about 4,000 (2.1%) were called active. Rule as the data show it: active = inhibition above about 58%; inactive = the rest, inconclusive results apart; tested in S. cerevisiae. The entries come from a sample that favours actives as a whole.

Assay: growth inhibition of WT strain, primary screen, mitochondrial fusion inhibitor project, WT and mutant strains, chemical genetic (AID 1362)
Conditions: mitochondrial fusion phenotypic screen, at 10 µM
[1] = WT strain, growth inhibition, stronger effect = higher value

Compound | inhibition [1] | inhibition (mutant strain inhibition)
COP(=O)(OC)C(NC(=O)c1ccc(C)cc1)C(Cl)(Cl)Cl (stereo not given) | 3.22% (inactive) | 7.65%
O=C(Cn1c(=O)n(CC2CS2)c2ccccc21)N1CCCCC1 (stereo not given) | 0.43% (inactive) | -0.1%
CCOC(=O)C1(CCc2ccccc2)CCN(Cc2ccco2)CC1 | 12.8% (inactive) | 4.98%
Cc1cc(C=C2C(=O)NC(=O)NC2=O)c(C)n1-c1ccncc1 | -0.16% (inactive) | -6.83%
CC(C(=O)Nc1ccc(Cl)cc1Cl)N1CC=C(c2ccccc2)CC1 (stereo not given) | 70.9% (active) | 1.22%
CC(c1ccccc1)(c1ccccc1)c1ccncc1 | 26.6% (inactive) | 19.3%
CC1=CC(=Cc2sc3ccccc3[n+]2C)C=C(C)O1 | 65.7% (active) | 63.1%
COc1ccccc1N=Nc1c(O)[nH]c(=S)[nH]c1=O | 4.7% (inactive) | 1.05%
CN1CCN(C(=S)SCC(=O)Nc2ccc(Cl)cc2C(=O)c2ccccc2)CC1 | 7.01% (inactive) | 6.59%
CCCOC(=O)C1C2c3ccccc3C(c3ccccc32)C1C(=O)O (stereo not given) | -5.35% (inactive) | -6.76%
O=C(CCN1CCCCC1)NCC(=O)Nc1ccc(Br)cc1C(=O)c1ccccc1 | 7.53% (inactive) | 1.33%
COP(=O)(NS(=O)(=O)c1ccccc1)OC | -9.16% (inactive) | -1.53%
O=C(OCCN1CCOCC1)C1(c2ccccc2)CCCC1 | 8.37% (inactive) | 10.3%
O=C(COC(=O)c1ccccc1)Nc1ccc(Cl)cc1C(=O)c1ccccc1 | 16.3% (inactive) | 10.6%
O=C(CN1CCCCC1)Nc1ccc(Br)cc1C(=O)c1ccccc1Cl | 74.3% (active) | 9.62%
